From PubChem
TDP1 cell CPT: growth inhibition of DT40 Tdp1-/-;hTDP1 cells with camptothecin (screen for TDP1 inhibitors); AID 686979; chicken DT40 Tdp1-/-;hTDP1 cells + 20 nM CPT, ATP luminescence, 48 h; 420,000 compounds, 12% hits; Potency, µM (doses to about 46.2 µM), inactives show at the top dose activity change, negative = growth inhibition, actives largely listed as inhibitors; further: potency means the concentration at half of the fitted maximal effect; on the % scale 0 is the no-effect control and ±100 the full control effect; nearly all actives have a fitted effect of over 55% in size
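Chicken DT40 Tdp1-/- cells stably complemented with human TDP1 were seeded at 400 cells/well in medium containing 20 nM camptothecin, exposed to pin-transferred compounds, and grown at 37 °C for at least 48 hr. Viability was read as ATP luminescence.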
TGFb inhibitor: TGF-b pathway inhibition; 410,000 compounds, 1.2% hits; AID 588855; HepG2 CAGA-GFP TGF-b/SMAD3 reporter, GFP fluorescence, 18 h; TGF-beta stimulated, 500 pg/mL final; Potency, µM (titrated, usually from 46.1 µM), for inactives: at the top dose activity, negative = inhibition, actives largely listed as inhibitors; further: potency means the concentration at half of the fitted maximal effect; on the % scale 0 is the no-effect control and ±100 the full control effect; nearly all actives have a fitted effect of over 65% in size
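Using HEPG2 CAGA-GFP reporter cells at 1000 cells/well, we pinned test compounds, stimulated with recombinant TGF-beta (500 pg/mL final) and measured total well GFP after 18 h.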
TDP1 inh: TDP1 (human) enzyme inhibition; 350,000 compounds, 0.28% hits; Q9NUW8; recombinant TDP1, AlphaScreen DNA substrate cleavage; Potency, µM (series often up to 130 µM), for the others: top-dose activity change, negative = inhibition, usual class: inhibitors; further: potency means the concentration at half of the fitted maximal effect; on the % scale 0 is the no-effect control and ±100 the full control effect; nearly all actives have a fitted effect of over 40% in size
Target sequence (Q9NUW8 whole entry, looked up): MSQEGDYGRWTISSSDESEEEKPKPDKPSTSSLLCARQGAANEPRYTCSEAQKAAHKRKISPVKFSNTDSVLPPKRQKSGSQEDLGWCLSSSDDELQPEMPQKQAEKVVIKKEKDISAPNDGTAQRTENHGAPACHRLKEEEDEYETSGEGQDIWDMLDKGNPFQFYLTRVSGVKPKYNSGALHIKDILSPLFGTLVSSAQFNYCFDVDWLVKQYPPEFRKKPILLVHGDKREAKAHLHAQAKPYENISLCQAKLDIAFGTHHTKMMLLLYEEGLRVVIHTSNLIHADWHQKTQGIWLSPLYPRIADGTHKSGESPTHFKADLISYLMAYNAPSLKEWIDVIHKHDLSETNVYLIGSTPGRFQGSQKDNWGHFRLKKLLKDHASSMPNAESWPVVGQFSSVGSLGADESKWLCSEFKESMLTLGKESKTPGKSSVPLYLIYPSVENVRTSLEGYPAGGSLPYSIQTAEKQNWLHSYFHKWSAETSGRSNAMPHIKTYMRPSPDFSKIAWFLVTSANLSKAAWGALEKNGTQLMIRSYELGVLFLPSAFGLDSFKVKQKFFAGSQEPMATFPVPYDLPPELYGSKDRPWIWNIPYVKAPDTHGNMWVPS
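Compounds were preincubated with Tdp1 (1 nM final) for 15 min at room temperature before substrate (15 nM final) started a 5 min reaction; beads (10 ug/ml final) were then added for 10 min before AlphaScreen detection.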
TDP1 cell noCPT: qHTS for Inhibitors of human tyrosyl-DNA phosphodiesterase 1 (TDP1): qHTS in cells in absence of CPT; DT40 Tdp1-/- hTDP1 cells, no CPT, ATP luminescence, 48 h; AID 686978, 2013; 420,000 compounds, 15% hits; Potency, µM (series often up to 46.2 µM), for inactives: at the top dose activity change, negative = growth inhibition, hits mostly inhibitors; further: potency means the concentration at half of the fitted maximal effect; on the % scale 0 is the no-effect control and ±100 the full control effect; nearly all actives have a fitted effect of over 55% in size
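Camptothecin absent (DMSO only). Human TDP1-complemented DT40 knockout cells, 400 cells/well, 37 °C for minimum 48 hr; ATP measured via CellTiter-Glo, 30 min dark incubation, luminescence.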
HepG2 tox: kills HepG2 cells in TGF-b inhibitor counter-screen; HepG2 CAGA-GFP viability, ATP luminescence, 18 h; Potency, µM (titrated, usually from 46.1 µM), for inactives: top-dose activity change, negative = cytotoxicity, most hits filed as cytotoxic; 410,000 compounds, 0.76% hits; AID 588856; further: potency means the concentration at half of the fitted maximal effect
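HepG2 CAGA-GFP cells (1000/well, DMEM with 1% FBS) received compound, then TGF-beta at 500 pg/mL final, and were incubated 18 hours at 37 degrees C. Viability was read by CellTiter-Glo luminescence. Media-only wells were set as complete cell-killing and DMSO as no toxicity.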
IL-1B inflam inh: inflammasome signaling inhibition, IL-1 beta readout; 360,000 compounds, 4.7% hits; AID 743279; THP-1 LPS/ATP IL-1B secretion, AlphaLISA, 16 h; stronger effect = lower value; activity change, % at 57.5 µM; in the data active means activity change below about -50%; inconclusive means mostly about -30% to -49%; further: on the % scale 0 is the no-effect control and ±100 the full control effect
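Secreted IL-1B measured by AlphaLISA bead assay after 16 h compound exposure of THP-1 cells; compounds (final up to 57.5 uM) added 1 h before LPS (250 ng/mL) and ATP (1.25 mM) stimulation; lower signal means less secretion.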
Numbers without * were called inactive; i = inactive; ? = inconclusive; · = not tested or not shown; [ ] = remark or other dose. The list is not random: actives were taken first. Their share in the collection is about 19%. Unless noted, the call rests on the fitted dose curve; in most records, active means well fitted curve in the direction sought with a large enough effect; inconclusive means small, poorly fitted or top-dose-only effect, or another doubt; inactive means no such curve, though single readings can be large; an effect the other way counts as inactive or inconclusive.

SMILES	TDP1 cell CPT	TGFb inhibitor	TDP1 inh	TDP1 cell noCPT	HepG2 tox	IL-1B inflam inh
Oc1ccc(CNc2cccc(F)c2)c2cccnc12	·	·	1%	·	·	·
COc1ccc(NC(=O)C[C@H]2C(=O)N(c3ccc(Br)cc3)C[C@@H]2C)cc1	?	0%	·	?	-7%	-3
CCOC(=O)c1cc(C)n(CC2CCC(C(=O)Nc3ccc(C)c(F)c3)CC2)c1C (centres undefined)	?	?	11%	-27%	-30%	·
c1ccc(CCNCCCOc2cccc3ccccc23)cc1	-25%	?	·	?	-84%	-101*
FC(F)(F)c1ccc2c(c1)ncc1c(-c3ccccc3)nn(-c3ccccc3)c12	0%	4%	2%	1%	-59%	·
Cc1cc(=O)[nH]c(N/N=C/c2ccc(-c3ccc(F)cc3)o2)n1	9.2µM*	-18%	·	13µM*	-153%	14
COc1ccccc1/C=C/CN1CCCC(CO)(CCc2ccccc2)C1 (centres undefined)	21µM*	-23%	·	?	-39%	-94*
CCCCCCCCN1C(=O)[C@H](CC(=O)NCC23CC4CC(CC(C4)C2)C3)C[C@@]2(C(=O)OCC)CCCC=C12	?	·	·	18µM*	·	4
COc1ccccc1CNC(=O)CCCCn1c(=O)c2ccccc2n(CC(=O)Nc2cccc(Cl)c2)c1=O	23µM*	-23%	1%	9.2µM*	-17%	·
CS(=O)(=O)c1nc(-c2ccc(Br)cc2)cc(-c2ccccc2)c1C#N	4.1µM*	-17%	4%	2.6µM*	-102%	-59*
O=S(=O)(NCC1(N2CCOCC2)CCCCC1)c1ccc(F)c(F)c1F	10µM*	0%	·	?	-20%	2
Cc1coc2c(C)c3oc(=O)c(CCC(=O)NCCc4ccccc4F)c(C)c3cc12	?	-9%	-2%	16µM*	-17%	·
COCCN(C(=O)CSc1nc2ccc(OC)cc2[nH]1)c1c(N)n(Cc2ccccc2)c(=O)[nH]c1=O	-11%	5%	0%[0.505 µM]	-3%	4%	10
CCOC(=O)/C=C/C(=O)Nc1ccc(S(=O)(=O)Nc2c(C)cc(C)cc2C)cc1	7.3µM*	?	3%	16µM*	-38%	-72*
CC1CCCN(C2=NC(=O)/C(=C/c3cn(-c4ccccc4)nc3-c3cccc(S(=O)(=O)N(C)C)c3)S2)C1 (centres undefined)	16µM*	17%	5%	12µM*	39%	-17
CCOC(=O)C1=CCN(S(=O)(=O)c2ccccc2Cl)C1c1ccc(Cl)c(Cl)c1 (centres undefined)	?	?	·	?	-24%	-24
CC(C)C[C@@H](CC(=O)N[C@@H](CCC(=O)O)CC(=O)O)NC(=O)[C@@H]1CNCC[C@H]1NC(=O)C[C@@H](NC(=O)C[C@H](CO)NC(=O)[C@@H]1CNCC[C@H]1N)C(C)C	·	·	7%	·	·	·
Cc1cccc(OCCCn2c(CCNC(=O)C3CCCCC3)nc3ccccc32)c1	13µM*	22µM*	-3%	12µM*	-70%	·
CC1CCN(C(=O)CN2CCSc3ccccc32)CC1	-28%	4%	1%	-28%	2%	·
COc1ccccc1-c1nc(SCC(=O)Nc2ccccc2F)n[nH]1	?	1%	4%	?	0%	i
COc1ccc(NC(=O)Cn2c(=O)n(-c3cccc(C)c3)c(=O)c3c2c2cc(C)ccc2n3C)cc1Cl	?	-17%	3%	-27%	-18%	·
C=CCc1c(C)nc(-c2ccccc2)nc1Nc1ccc(O)cc1	?	?	0%	15µM*	-24%	-97*
CCN(CC)C(=O)[C@H]1C[C@H](CC(=O)NCCc2ccccn2)C(=O)N2CCc3c([nH]c4cc(-c5ccco5)ccc34)[C@]12C	18µM*	?	2%[56.1 µM]	?	-7%	4
CC1(C)CC(=O)c2cc(-c3nc(-c4ccc(Cl)cc4)cs3)c(=O)n(-c3ccc(F)cc3)c2C1	?	3%	2%	?	3%	·
